# Measured values: PubChem BioAssay (NCATS)
# Results filed as inconclusive are left out. Entries that show only a call come without a potency. The source made the active and inactive calls. Unless noted, the call rests on the fitted dose curve; in most records, active means well fitted inhibition curve with a large enough effect; inconclusive means small, poorly fitted or top-dose-only effect; inactive means flat fitted curve, though single readings scatter.
# Assays:
# [1] = qHTS drug screen for cell cycle checkpoint inhibitors in PARPi-resistant BRCA-mutant ovarian cancer cell lines. (AID 1963452; calls by dose curve); details: PEO1/OlaR viability, CellTiter-Glo luminescence, 96 h, stronger effect = lower value
# How it was run: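 PEO1, PEO4 and PEO1/OlaR ovarian cancer cells, 600 per well, exposed 96 h at 37C to a dilution series. Viability read by CellTiter-Glo luminescence, normalized to DMSO and empty wells; activity summarized as Z-AUC.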
# [2] = qHTS for identification of novel therapeutic agents for treatment of microphthalmiaassociated transcription factor (MiT) renal cell carcinoma (RCC) (AID 1963991); details: CellTiter-Glo, 48 h, stronger effect = lower value
# How it was run: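 Viability of three TFE3-fusion renal carcinoma lines measured by CellTiter-Glo after 48 h treatment with each of 1912 compounds at 11 concentrations. Responses scaled between DMSO (100%) and empty wells (0%) before curve fitting.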
# [3] = qHTS profiling for inhibitors of Plasmodium falciparum proliferation (AID 504749); further: nearly all actives have a fitted effect of over 60% in size; further: potency means the concentration at half of the fitted maximal effect; details: P. falciparum in erythrocytes, SYBR Green DNA, 72 h
# How it was run: (§1)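 P. falciparum-infected erythrocytes (0.3% parasitemia, 2.5% hematocrit) incubated with compound 72 h at 37 C, 5% CO2. Parasite DNA detected by SYBR Green after lysis, overnight at room temperature; normalised to 0.29 uM artemisinin and DMSO.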
# 3D7 = assay: as above; details: P. falciparum in erythrocytes, SYBR Green DNA, 72 h; series mostly up to 28.7 µM
# How it was run: as §1
# 7G8 = assay: as above; details: P. falciparum in erythrocytes, SYBR Green DNA, 72 h; series mostly up to 28.7 µM
# How it was run: as §1
# AA1029 = assay: as above; details: P. falciparum in erythrocytes, SYBR Green DNA, 72 h; series mostly up to 28.7 µM
# How it was run: as §1
# AS120 = assay: as above; details: P. falciparum in erythrocytes, SYBR Green DNA, 72 h; series mostly up to 28.7 µM
# How it was run: as §1
# ATS189 = assay: as above; details: P. falciparum in erythrocytes, SYBR Green DNA, 72 h; series mostly up to 28.7 µM
# How it was run: as §1
# ATS95 = assay: as above; details: P. falciparum in erythrocytes, SYBR Green DNA, 72 h; series mostly up to 28.7 µM
# How it was run: as §1
# C2A = assay: as above; details: P. falciparum in erythrocytes, SYBR Green DNA, 72 h; series mostly up to 28.7 µM
# How it was run: as §1
# CP185 = assay: as above; details: P. falciparum in erythrocytes, SYBR Green DNA, 72 h; series mostly up to 28.7 µM
# How it was run: as §1
# CP191 = assay: as above; details: P. falciparum in erythrocytes, SYBR Green DNA, 72 h; series mostly up to 28.7 µM
# How it was run: as §1
# CP192 = assay: as above; details: P. falciparum in erythrocytes, SYBR Green DNA, 72 h; series mostly up to 28.7 µM
# How it was run: as §1
# CP194 = assay: as above; details: P. falciparum in erythrocytes, SYBR Green DNA, 72 h; series mostly up to 28.7 µM
# How it was run: as §1
# CP201 = assay: as above; details: P. falciparum in erythrocytes, SYBR Green DNA, 72 h; series mostly up to 28.7 µM
# How it was run: as §1
# [4] = measured here: PEO1 parental Z-AUC
# [5] = TFE3-RCC UOK109 viability, measured here: UOK109 Z-AUC
# [6] = TFE3-RCC viability, measured here: UOK124 Z-AUC
# [7] = TFE3-RCC viability, measured here: UOK145 Z-AUC
# [8] = at 12.8 µM (top of the series), parasite line A
# [9] = at 12.8 µM (top of the series), parasite line B
# [10] = at 28.7 µM (top of the series), parasite line A
# [11] = at 28.7 µM (top of the series), parasite line B
compound,measurement,setting,value
Nc1nc2c(ncn2COCCO)c(=O)[nH]1,Z-AUC,[1],-0.761 (inactive)
same,Z-AUC,[1]; [4],-0.588
same,Z-AUC,[1]; measured here: PEO4 Z-AUC,-0.538
same,z-score,[2]; [5],0.456
same,z-score,[2]; [6],1.73
same,z-score,[2]; [7],0.51
same,"activity, negative = inhibition",[3]; [8],8.65% (inactive)
same,"activity, negative = inhibition",[3]; [9],-5.76% (inactive)
same,Potency,3D7,inactive
same,Potency,7G8,inactive
same,Potency,AA1029,inactive
same,Potency,AS120,inactive
same,Potency,ATS189,inactive
same,Potency,ATS95,inactive
same,Potency,C2A,inactive
same,Potency,CP185,inactive
same,Potency,CP191,inactive
same,Potency,CP192,inactive
same,Potency,CP194,inactive
same,outcome,CP201,inactive
Cc1ccc(N(CC2=NCCN2)c2cccc(O)c2)cc1,Z-AUC,[1],1.67 (inactive)
same,Z-AUC,[1]; [4],1.44
same,Z-AUC,[1]; measured here: PEO4 Z-AUC,1.79
same,"activity, negative = inhibition",[3]; [10],-3.3% (inactive)
same,"activity, negative = inhibition",[3]; [11],-5.03% (inactive)
same,Potency,3D7,inactive
same,Potency,7G8,inactive
same,Potency,AA1029,inactive
same,Potency,AS120,inactive
same,Potency,ATS189,inactive
same,Potency,ATS95,inactive
same,Potency,C2A,inactive
same,Potency,CP185,inactive
same,Potency,CP191,inactive
same,Potency,CP192,inactive
same,Potency,CP194,inactive
same,outcome,CP201,inactive
CC(C[N+](C)(C)C)OC(N)=O (stereo unspecified),Z-AUC,[1],1.18 (inactive)
same,Z-AUC,[1]; [4],1.37
same,Z-AUC,[1]; measured here: PEO4 Z-AUC,1.64
same,z-score,[2]; [5],0.592
same,z-score,[2]; [6],0.666
same,z-score,[2]; [7],0.688
same,"activity, negative = inhibition",[3]; [10],8.36% (inactive)
same,"activity, negative = inhibition",[3]; [11],9.26% (inactive)
same,Potency,3D7,inactive
same,Potency,7G8,inactive
same,Potency,AA1029,inactive
same,Potency,AS120,inactive
same,Potency,ATS189,inactive
same,Potency,ATS95,inactive
same,Potency,C2A,inactive
same,Potency,CP185,inactive
same,Potency,CP191,inactive
same,Potency,CP192,inactive
same,Potency,CP194,inactive
same,outcome,CP201,inactive
CCCCNc1cc(C(=O)O)cc(S(N)(=O)=O)c1Oc1ccccc1,Z-AUC,[1],-0.665 (inactive)
same,Z-AUC,[1]; [4],0.995
same,Z-AUC,[1]; measured here: PEO4 Z-AUC,0.519
same,z-score,[2]; [5],0.772
same,z-score,[2]; [6],0.679
same,z-score,[2]; [7],-1.8
same,"activity, negative = inhibition",[3]; [8],-5.15% (inactive)
same,"activity, negative = inhibition",[3]; [9],8.34% (inactive)
same,Potency,3D7,inactive
same,Potency,7G8,inactive
same,Potency,AA1029,inactive
same,Potency,AS120,inactive
same,Potency,ATS189,inactive
same,Potency,ATS95,inactive
same,Potency,C2A,inactive
same,Potency,CP185,inactive
same,Potency,CP191,inactive
same,Potency,CP192,inactive
same,Potency,CP194,inactive
same,outcome,CP201,inactive
CC(C)C[C@H](NC(=O)[C@@H](O)[C@H](N)Cc1ccccc1)C(=O)O,Z-AUC,[1],0.8 (inactive)
same,Z-AUC,[1]; [4],0.368
same,Z-AUC,[1]; measured here: PEO4 Z-AUC,0.252
same,Potency,[3]; parasite line A,2.51 µM (active)
same,Potency,[3]; parasite line B,5.62 µM (active)
same,Potency,3D7,2.51 µM (active)
same,Potency,7G8,4.47 µM (active)
same,Potency,AA1029,5.62 µM (active)
same,Potency,AS120,6.31 µM (active)
same,Potency,ATS189,8.91 µM (active)
same,Potency,ATS95,7.94 µM (active)
same,Potency,C2A,3.98 µM (active)
same,Potency,CP185,11.2 µM (active)
same,Potency,CP191,5.01 µM (active)
same,Potency,CP194,6.75 µM (active)
NC[C@H](O)c1ccc(O)c(O)c1,Z-AUC,[1],-0.408 (inactive)
same,Z-AUC,[1]; [4],-0.854
same,Z-AUC,[1]; measured here: PEO4 Z-AUC,-0.505
same,z-score,[2]; [5],0.441
same,z-score,[2]; [6],0.472
same,z-score,[2]; [7],0.785
same,"activity, negative = inhibition",[3]; [10],5.08% (inactive)
same,"activity, negative = inhibition",[3]; [11],9.63% (inactive)
same,Potency,3D7,inactive
same,Potency,7G8,inactive
same,Potency,AA1029,inactive
same,Potency,AS120,inactive
same,Potency,ATS189,inactive
same,Potency,ATS95,inactive
same,Potency,C2A,inactive
same,Potency,CP185,inactive
same,Potency,CP191,inactive
same,Potency,CP194,inactive
same,outcome,CP201,inactive
O=C(O)CCc1ccc(NCc2cccc(Oc3ccccc3)c2)cc1,Z-AUC,[1],1.62 (inactive)
same,Z-AUC,[1]; [4],1.54
same,Z-AUC,[1]; measured here: PEO4 Z-AUC,1.47
same,z-score,[2]; [5],0.226
same,z-score,[2]; [6],0.797
same,z-score,[2]; [7],0.0253
CC(C)(Sc1ccc(CCN(CCCCC2CCCCC2)C(=O)NC2CCCCC2)cc1)C(=O)O,Z-AUC,[1],1.3 (inactive)
same,Z-AUC,[1]; [4],1.26
same,Z-AUC,[1]; measured here: PEO4 Z-AUC,1.25
same,z-score,[2]; [5],0.806
same,z-score,[2]; [6],0.0749
same,z-score,[2]; [7],0.555
CNC[C@H](O)c1cccc(O)c1,Z-AUC,[1],0.649 (inactive)
same,Z-AUC,[1]; [4],0.723
same,Z-AUC,[1]; measured here: PEO4 Z-AUC,0.496
same,"activity, negative = inhibition",[3]; [10],6.65% (inactive)
same,"activity, negative = inhibition",[3]; [11],-11% (inactive)
same,Potency,3D7,inactive
same,Potency,7G8,inactive
same,Potency,AA1029,inactive
same,Potency,AS120,inactive
same,Potency,ATS189,inactive
same,Potency,ATS95,inactive
same,Potency,C2A,inactive
same,Potency,CP185,inactive
same,Potency,CP191,inactive
same,Potency,CP192,inactive
same,Potency,CP194,inactive
same,outcome,CP201,inactive
NCCCC(N)(C(=O)O)C(F)F (stereo unspecified),Z-AUC,[1],0.209 (inactive)
same,Z-AUC,[1]; [4],0.253
same,Z-AUC,[1]; measured here: PEO4 Z-AUC,1.05
same,"activity, negative = inhibition",[3]; [10],2.98% (inactive)
same,"activity, negative = inhibition",[3]; [11],4.55% (inactive)
same,Potency,3D7,inactive
same,Potency,7G8,inactive
same,Potency,AA1029,inactive
same,Potency,AS120,inactive
same,Potency,ATS189,inactive
same,Potency,ATS95,inactive
same,Potency,C2A,inactive
same,Potency,CP185,inactive
same,Potency,CP191,inactive
same,Potency,CP192,inactive
same,Potency,CP194,inactive
same,outcome,CP201,inactive
Cc1[nH]c(=O)c(C#N)cc1-c1ccncc1,Z-AUC,[1],-0.809 (inactive)
same,Z-AUC,[1]; [4],-0.611
same,Z-AUC,[1]; measured here: PEO4 Z-AUC,-0.635
same,"activity, negative = inhibition",[3]; [10],-21.8% (inactive)
same,"activity, negative = inhibition",[3]; [11],-1.27% (inactive)
same,Potency,3D7,inactive
same,Potency,7G8,inactive
same,Potency,AA1029,inactive
same,Potency,AS120,inactive
same,Potency,ATS189,inactive
same,Potency,ATS95,inactive
same,Potency,C2A,inactive
same,Potency,CP185,inactive
same,Potency,CP191,inactive
same,Potency,CP192,inactive
same,Potency,CP194,inactive
same,outcome,CP201,inactive
CCCc1nn(C)c2c(=O)[nH]c(-c3cc(S(=O)(=O)N4CCN(C)CC4)ccc3OCC)nc12,Z-AUC,[1],1.57 (inactive)
same,Z-AUC,[1]; [4],1.2
same,Z-AUC,[1]; measured here: PEO4 Z-AUC,0.991
same,"activity, negative = inhibition",[3]; [10],8.82% (inactive)
same,"activity, negative = inhibition",[3]; [11],0.131% (inactive)
same,Potency,3D7,inactive
same,Potency,7G8,11.2 µM (active)
same,Potency,AA1029,inactive
same,Potency,AS120,inactive
same,Potency,ATS189,inactive
same,Potency,ATS95,inactive
same,Potency,C2A,inactive
same,Potency,CP185,inactive
same,Potency,CP191,inactive
same,Potency,CP192,inactive
same,Potency,CP194,inactive
same,outcome,CP201,inactive
